Rce1 inhib: yeast Rce1p protease inhibitors, primary screen, biochemical, fluorescence, cell-free homogeneous; 0.27% of 290,000 active; CAAX prenyl protease 2 (Saccharomyces cerevisiae (strain ATCC 204508 / S288c)), Q03530; calls only; yeast membranes, quenched prenylated peptide cleavage fluorescence;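 active = fall in fluorescence gain of 50% or more versus controls, with final raw signal at or below 3038400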;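 note: plate controls were neutral control wells for no effect and wells lacking membranes for full effect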
PLC-gamma1 inh: PLC-gamma1 enzyme inhibitors, primary screen, biochemical, fluorescence, purified enzyme; inhibition, % at 12.2 µM; 1-phosphatidylinositol 4,5-bisphosphate phosphodiesterase gamma-1 (Homo sapiens), P19174; fluorogenic substrate; 0.84% of 370,000 active; AID 720700, 2013; in the data active = inhibition above about 9.5%
NPR1 activator: GC-A stimulated cGMP production enhancers – HEK293 GC-A cells, cGMP TR-FRET, EC30 ANP, primary screen. Atrial natriuretic peptide receptor 1 (Homo sapiens), P16066. 0% at EC30 ANP, 100% saturating ANP. activation, % at 10 µM. 0.14% of 370,000 active; in the data active = activation above about 40%
Target sequence (P16066 whole entry, looked up): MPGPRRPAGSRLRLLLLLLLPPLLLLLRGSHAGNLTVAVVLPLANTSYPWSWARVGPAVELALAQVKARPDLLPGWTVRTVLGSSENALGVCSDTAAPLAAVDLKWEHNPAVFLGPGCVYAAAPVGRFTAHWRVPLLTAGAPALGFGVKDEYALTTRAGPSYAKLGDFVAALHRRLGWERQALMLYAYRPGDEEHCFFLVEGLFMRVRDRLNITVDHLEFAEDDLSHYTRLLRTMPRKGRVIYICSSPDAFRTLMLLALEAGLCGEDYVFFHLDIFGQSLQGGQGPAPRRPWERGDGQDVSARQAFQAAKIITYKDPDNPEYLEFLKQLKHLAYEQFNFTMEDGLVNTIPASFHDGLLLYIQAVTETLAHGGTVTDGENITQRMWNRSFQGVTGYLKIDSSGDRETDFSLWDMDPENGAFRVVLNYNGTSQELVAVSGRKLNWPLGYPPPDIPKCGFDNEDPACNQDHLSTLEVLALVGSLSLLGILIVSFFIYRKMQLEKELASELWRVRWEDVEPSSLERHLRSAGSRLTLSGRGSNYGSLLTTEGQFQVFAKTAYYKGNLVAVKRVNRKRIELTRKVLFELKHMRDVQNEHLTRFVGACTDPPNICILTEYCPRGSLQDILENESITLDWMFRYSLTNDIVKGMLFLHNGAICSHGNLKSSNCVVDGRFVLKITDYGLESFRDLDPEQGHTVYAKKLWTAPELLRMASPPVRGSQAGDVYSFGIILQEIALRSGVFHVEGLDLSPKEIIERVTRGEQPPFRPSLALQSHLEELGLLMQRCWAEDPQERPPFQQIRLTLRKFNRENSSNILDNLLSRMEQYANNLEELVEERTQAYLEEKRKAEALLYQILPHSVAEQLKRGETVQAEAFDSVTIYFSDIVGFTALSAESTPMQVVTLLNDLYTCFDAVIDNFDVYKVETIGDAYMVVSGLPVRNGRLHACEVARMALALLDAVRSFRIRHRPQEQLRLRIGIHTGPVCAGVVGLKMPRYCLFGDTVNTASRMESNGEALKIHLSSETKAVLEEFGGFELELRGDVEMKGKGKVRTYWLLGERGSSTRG
PLCb3 inh: human PLC-beta3 inhibitors, primary screen, biochemical, fluorescence; 1-phosphatidylinositol 4,5-bisphosphate phosphodiesterase beta-3 (Homo sapiens), Q01970; Purified PLC-beta3, fluorogenic substrate; inhibition, % at 12.2 µM; 0.18% of 370,000 active; AID 720704, 2013; in the data active = inhibition above about 11%;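 note: 0% = median of compound wells on plate and 100% = full blocker control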
PfM18AAP inh: PfM18AAP inhibitors, malaria aminopeptidase, primary screen, biochemical, QFRET, recombinant enzyme; M18 aspartyl aminopeptidase (Plasmodium falciparum 3D7); H-Glu-NHMec fluorogenic cleavage; inhibition, % at 7.35 µM; 1.2% of 290,000 active;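 active = inhibition above the campaign mean inhibition over all tested compounds plus 3 SD, cut at about 28% in these data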;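 note: 0% = plate median of test compound wells and 100% = 2 mM ZnCl2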
NPR2 activator: human GC-B receptor activators, primary screen, HEK293 GC-B cells, cGMP TR-FRET, EC30 CNP. activation, % at 10 µM. AID 1920062, 2024. 0.11% of 370,000 active. 0% at EC30 CNP, 100% saturating CNP;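 active = activation at 10 µM reaching about 35% in either raw or pattern-adjusted values, limit read from the data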
* = called active by the depositor. Hits are enriched below; roughly 2.2% of the tested compounds scored in any of these assays.

Screening CCCN(CC(=O)Nc1cccc(Br)c1)CC(=O)Nc1ccc(F)c(F)c1F returned Rce1 inhib inactive, PLC-gamma1 inh 9, NPR1 activator -2, PLCb3 inh 11*, PfM18AAP inh -7 and NPR2 activator -10.
O=C(O)c1ccc(/C=N/n2c(C3CCCCC3)n[nH]c2=S)cc1 was read as Rce1 inhib inactive, PLC-gamma1 inh 7, NPR1 activator -1, PLCb3 inh -1, PfM18AAP inh 30* and NPR2 activator 0.
For CCCCCCCCOc1ccc(C(=O)O)cc1 the results were PLC-gamma1 inh 1, NPR1 activator 2, PLCb3 inh -1 and NPR2 activator -2.
Screening CCN(CC)c1ccc(C(=C2C=CC(=[N+](CC)CC)C=C2)c2ccccc2)cc1 returned PLC-gamma1 inh 2, NPR1 activator -44, PLCb3 inh 3 and NPR2 activator 39*.
For O=C1CNC(=S)N1CCc1ccc(O)c(O)c1 the results were Rce1 inhib inactive, PLC-gamma1 inh 3, NPR1 activator -1, PLCb3 inh -8, PfM18AAP inh 69* and NPR2 activator -9.
Screening CN1CCN(NC(=O)Nc2ccc([N+](=O)[O-])cc2)CC1 returned Rce1 inhib inactive, PLC-gamma1 inh 2, NPR1 activator 3, PLCb3 inh 1, PfM18AAP inh 2 and NPR2 activator 1.
Screening CCN(CC)CCCNC(=O)c1csc(Nc2cccc3ccccc23)n1 returned Rce1 inhib inactive, PLC-gamma1 inh 0, NPR1 activator -10, PLCb3 inh -5, PfM18AAP inh 15 and NPR2 activator -7.
`Cn1c(Cn2c3ccccc3c3ccccc32)n[nH]c1=S` gave Rce1 inhib inactive, PLC-gamma1 inh 3, NPR1 activator -8, PLCb3 inh 0, PfM18AAP inh 24 and NPR2 activator 0.
Screening O=[N+]([O-])c1cccc(NCCCN2CCC(C(O)(c3ccccc3)c3ccccc3)CC2)c1 returned PLC-gamma1 inh -1, NPR1 activator -22, PLCb3 inh -2 and NPR2 activator -8.
O=C(NCc1ccccc1)c1ccc(CO)cc1 was read as PLC-gamma1 inh 0, NPR1 activator 6, PLCb3 inh 1 and NPR2 activator 1.
Screening O=C(c1ccc(Br)cc1)N1CCN(Cc2ccccc2)CC1 returned Rce1 inhib inactive, PLC-gamma1 inh -5, NPR1 activator -1, PLCb3 inh -4, PfM18AAP inh 3 and NPR2 activator 0.
COc1ccc(S(=O)(=O)N2CCN(CCOc3ccccc3Cl)CC2)cc1OC was read as PLC-gamma1 inh 1, NPR1 activator 0, PLCb3 inh -5 and NPR2 activator 4.
`CCCCCc1cc(=O)[nH]c(=S)[nH]1` gave Rce1 inhib inactive, PLC-gamma1 inh 3, NPR1 activator -2, PLCb3 inh -2, PfM18AAP inh 7 and NPR2 activator -4.
Screening Cc1cc(C)n2nc(CC(=O)NNC(=O)c3ccc(N(C)C)cc3)nc2n1 returned Rce1 inhib active, PLC-gamma1 inh -2, NPR1 activator -2, PLCb3 inh -8, PfM18AAP inh -25 and NPR2 activator -1.
`Cc1oc(C(C)(C)C)cc1-c1cc(NC(=O)c2ccc([N+](=O)[O-])cc2)n[nH]1` gave Rce1 inhib inactive, PLC-gamma1 inh 5, NPR1 activator 44*, PLCb3 inh -1, PfM18AAP inh 8 and NPR2 activator 57*.
For O=Cc1ccccc1-n1cccn1 the results were Rce1 inhib inactive, PLC-gamma1 inh 1, NPR1 activator -1, PLCb3 inh -8, PfM18AAP inh 4 and NPR2 activator 3.
COc1cc(/C=C(\C#N)C(=O)NCC2CCCO2)c([N+](=O)[O-])cc1OC (stereo not given) was read as Rce1 inhib inactive, PLC-gamma1 inh -15, NPR1 activator 1, PLCb3 inh -15, PfM18AAP inh 30* and NPR2 activator 6.
COc1cccc(C(=O)NCCN2C(=O)S/C(=C/c3cccs3)C2=O)c1OC was read as Rce1 inhib inactive, PLC-gamma1 inh 0, NPR1 activator 2, PLCb3 inh -7, PfM18AAP inh 2 and NPR2 activator 1.
`O=C(O)Cc1sc(Nc2ccc(F)cc2)nc1-c1cccs1` gave Rce1 inhib inactive, PLC-gamma1 inh -28, NPR1 activator 2, PLCb3 inh -43, PfM18AAP inh 29* and NPR2 activator -1.
CCCCOc1ccc(C(=O)NC2CCCCN(Cc3cccc(Cl)c3)C2=O)cc1 (stereo not given) was read as PLC-gamma1 inh 0, NPR1 activator -1, PLCb3 inh 3 and NPR2 activator 3.
Screening CCN=C1NC(c2ccccc2C(F)(F)F)C(C(=O)OC)=C(C)N1Cc1ccc(C(F)(F)F)cc1 (stereo not given) returned PLC-gamma1 inh -5, NPR1 activator -13, PLCb3 inh -6 and NPR2 activator -7.
CCOc1ccc(-n2c(SCC(=O)Nc3ccccc3-c3ccccc3)nnc2-c2ccccc2)cc1 was read as PLC-gamma1 inh 3, NPR1 activator -15, PLCb3 inh 1 and NPR2 activator -9.
Screening O=C(Nc1ccc2c(c1)CCC2)c1ccccc1Br returned Rce1 inhib active, PLC-gamma1 inh 0, NPR1 activator 4, PLCb3 inh -2, PfM18AAP inh -5 and NPR2 activator 1.
`COc1ccc(CN(C)CC#Cc2ccccc2)c(OC)c1` gave PLC-gamma1 inh 2, NPR1 activator 0, PLCb3 inh -2 and NPR2 activator -1.
`S=C(c1ccc(-c2ccc(Br)cc2)o1)N1CCOCC1` gave Rce1 inhib inactive, PLC-gamma1 inh 5, NPR1 activator 28, PLCb3 inh -5, PfM18AAP inh 1 and NPR2 activator 36*.
O=C(O)c1ccc(N/N=C2/CCSc3ccc(F)cc32)cc1 was read as Rce1 inhib inactive, PLC-gamma1 inh -4, NPR1 activator 6, PLCb3 inh -15, PfM18AAP inh 29* and NPR2 activator -4.
Screening CC(C)(C)Cc1nnc(NC(=O)c2ccc3c(c2)OCO3)s1 returned Rce1 inhib inactive, PLC-gamma1 inh 1, NPR1 activator 3, PLCb3 inh -8, PfM18AAP inh 30* and NPR2 activator -1.

High-throughput results as filed in PubChem.
